Measurements published in PubChem BioAssay AID651644 (National Center for Advancing Translational Sciences (NCATS), 2012).
Screen size: about 360,000 compounds; about 750 (0.21%) were called active. Another 2% or so got no clear call; they are omitted. This is one part of a sample in which actives are shown more often than they occur. Calls come from the whole dose curve; as a rule, active = well fitted falling curve with a large enough effect; inconclusive = small, poorly fitted or top-dose-only effect; inactive = no such curve, though single readings can be large or run the other way.

Assay: qHTS Assay for Inhibitors of the HIV-1 protein Vpr; note: nearly all actives have a fitted effect of over 50% in size
Settings: S. pombe RE007 Vpr strain, BacTiter-Glo ATP luminescence, 24 h; series mostly up to 92.2 µM; activity change, negative = less growth: at the top concentration
Excerpt: Human immunodeficiency virus type 1 (HIV-1), the causative agent of AIDS, contains a protein called viral protein R (Vpr) that plays an important role in the viral life cycle and the pathogenesis of HIV-1.
These Vpr specific activities include cytoplasmic-nuclear shuttling, induction of cell cycle G2 arrest and cell killing. The cytoplasmic-nuclear shuttling is believed to participate in nuclear transport of the proviral integration complex (PIC). The cell cycle G2 arrest induced by Vpr is thought to suppress human immune functions by preventing T cell clonal expansion and to provide an optimized cellular environment for maximal levels of viral replication. In addition, Vpr induces apoptosis, which may contribute to the depletion of CD4 T cells in HIV-infected patients. Since the Vpr-specific activities have been linked to such clinical manifestation of AIDS as activation of viral replication, suppression of host immune responses and depletion of CD4+ T-lymphocytes, identification of new molecular probes that can inhibit the Vpr activities could potentially provide a new approach to reduce Vpr-mediated detrimental effects in HIV-infected patients, and thus prolong patient's lives. Currently, there are no anti-Vpr drugs.
A fission yeast (Schizosaccharomyces pombe) model system for the Vpr studies has been developed which measures HIV-1 Vpr-induced cell death. This assay will be used for to screen the NIH Molecular Libraries Small Molecule Repository (MLSMR) identify small molecule HIV-1 Vpr inhibitors.
NIH Chemical Genomics Center [NCGC]
NIH Molecular Libraries Probe Centers Network [MLPCN]
Assay Submitter (PI): Richard Zhao, University of Maryland
The fission yeast RE007 strain was used, which carries a single integrated copy of HIV-1 vpr gene in the yeast chromosome. The starting culture was frozen stock 100ul of yeast RE007 in 150ml of *PMG+AL medium, Incubation in 30 degree plus 99% humidity for 18 hours. Next day dispensed 2.5ul of PMG+AL medium in each well to 1536 well white solid plate, then 23nL compound were delivered to each well using a pin tool. Check OD for overnight culture and add cell density at 0.01 for each well, incubation in 30 degree plus 99% humidity for 24 hours. After add 5 ul of *BacTiter/Glo detect reagent to each well at room temperature for 5 minutes then to red out results with Viewlux CCD camera.
% is set by controls: 0 for no effect and ±100 for the full control effect.

| SMILES | activity change, negative = less growth | Potency |
| --- | --- | --- |
| CN(C)CCOC(=O)C(c1ccccc1)C1(O)CCCC1 (stereo not given) | 0% (inactive) |  |
| COc1cccc(NCCC(=O)c2cccc([N+](=O)[O-])c2)c1 | -24.8% (inactive) |  |
| O=C(C(=O)N1CCN(c2ccccc2)CC1)c1ccc2c(c1)OCO2 | -7.63% (inactive) |  |
| Cc1ccc(S(=O)(=O)NCCCn2ccnc2)cc1C(=O)NC(C)C | 11.2% (inactive) |  |
| O=C(NCc1nnnn1-c1ccc(Cl)cc1)c1ccc([N+](=O)[O-])o1 | 5.28% (inactive) |  |
| Oc1ccccc1CNc1ncc(Br)cc1Br |  | 35.5 µM (active) |
| O=C(COc1ccccc1Cl)Nc1ccccc1C(=O)NC1CC1 | 6.03% (inactive) |  |
| O=C(CN(CC1CCCO1)C(=O)CNS(=O)(=O)c1ccccc1)NCc1ccccc1 (stereo not given) | 10.6% (inactive) |  |
| Cc1cc(NC(=O)Cn2nc(C(F)(F)F)c3c2CCCC3)no1 | -1.84% (inactive) |  |
| Cc1cc(C)cc(NC(=O)c2cccc(NC(=O)C3C4CC5OC(=O)C3C5C4)c2)c1 (stereo not given) | 13.4% (inactive) |  |
| CC1(C(=O)NS(=O)(=O)c2ccc3ccccc3c2)CCN1C(=O)C1(c2ccc(Cl)cc2)CCC1 (stereo not given) | 11.9% (inactive) |  |
| CC(C)Nc1ncnc2c1ncn2[C@H]1CN(Cc2ccncc2)C[C@@H](CO)O1 | 1.71% [at 18.4 µM] (inactive) |  |
| CCOC(=O)C1=C(c2ccc(OC)cc2)C(=O)c2ccccc2C1=O |  | 20 µM (active) |
| O=C(CC1C(=O)NCCN1Cc1ccc(-c2ccccc2)cc1)NCc1ccncc1 (stereo not given) | -9.23% (inactive) |  |
| CCOC(=O)c1sc(C)c2c1NC(C)(c1cccc3ccccc13)NC2=O (stereo not given) | 29.2% (inactive) |  |
| COc1ccc(-c2ccc3c(c2)[C@@H]2C[C@H](N(C)S(=O)(=O)c4ccccc4)[C@H]([C@H](C)O)C(=O)N2CC3)cc1 | 0.603% (inactive) |  |
| O=C(Nc1ccccc1)c1nnsc1S(=O)(=O)c1ccc(Cl)cc1 |  | 6.31 µM (active) |
| Cc1ccc(C)c(OCCC(=O)OCC(=O)N2CCN(c3ccccc3)CC2)c1 | -7.5% (inactive) |  |
| CCc1cccc(C)c1NS(=O)(=O)c1cc(Br)cnc1N | 4.12% (inactive) |  |
| CCOC(=O)c1ccc(N2C(=O)CC(N(C)Cc3ccccc3)C2=O)cc1 (stereo not given) |  | 12.6 µM (active) |
| Cc1c(C(=O)NCCN(C)C)oc2ccc(S(=O)(=O)N3CCCC3)cc12 | -6.44% (inactive) |  |
| CN(C)c1cccc(NC(=O)c2ccc(-c3ccc(F)c(F)c3)c3ccoc23)c1 | 5.61% [at 18.4 µM] (inactive) |  |
| O=C(c1ccc(Cl)c(S(=O)(=O)N2CCCCCC2)c1)N1CCN(c2ccc(O)cc2)CC1 | 1.01% (inactive) |  |
| Cc1ccc2nc(SC(C)C(=O)NCc3ccco3)[nH]c2c1 (stereo not given) | 3.44% (inactive) |  |
| CCN(CC)S(=O)(=O)c1ccc(Cl)c(C(=O)NCCN2CCOCC2)c1 | -8.37% (inactive) |  |

| SMILES | activity change, negative = less growth | Potency |
| --- | --- | --- |
| CCOC(=O)C(Cc1ccc(N)cc1)N1C(=O)c2ccccc2C1=O (stereo not given) | -18.5% (inactive) |  |
| O=C(COc1coc(CN2CCN(c3ccccc3F)CC2)cc1=O)N1CCc2ccccc21 | -5.08% (inactive) |  |
| COc1ccc(C(=O)Nc2ccccc2C(=O)N/N=C/c2ccccc2OC)cc1 |  | 35.5 µM (active) |
| O=C(COC(=O)CCCNC(=O)c1ccc(Cl)cc1)Nc1cc(Cl)ccc1Cl | 0.174% (inactive) |  |
| Cc1ccc(S(=O)Cc2ccc(C(=O)N3CCN(C4CCCCC4)CC3)o2)cc1 (stereo not given) | 7.22% (inactive) |  |
| CC1c2nc3ccccc3n2C(CC(=O)NCCCN2CCOCC2)C(=O)N1Cc1ccccc1 (stereo not given) | -6.07% (inactive) |  |
| O=C(CN1CCc2cc3c(cc2C1)OCCCO3)Nc1ccccc1 | 4.55% (inactive) |  |
| CCCn1cc(SCC(N)=O)c2ccccc21 | -1.74% (inactive) |  |
| FC(F)(F)C1CCCN(c2nsc3ccccc23)C1 (stereo not given) |  | 8.91 µM (active) |
| O=C(OCC(=O)N1CCN(c2ccccc2)CC1)c1ccc([N+](=O)[O-])s1 |  | 39.8 µM (active) |
| Cc1ccc(CN(Cc2cccnc2)C(=S)Nc2cc(Cl)ccc2C)cc1 | -11% (inactive) |  |
| O=S(=O)(c1ccc2c(c1)OCCO2)N1CCc2ccccc21 | 5.48% (inactive) |  |
| CCSc1ccccc1C(=O)Nc1ccc2c(c1)OCO2 |  | 28.2 µM (active) |
| O=C(O)COc1ccc(/C=N/O)cc1Br | 3.56% (inactive) |  |
| CC1(C)C(c2cccs2)=[N+]([O-])C2(CCCCC2=O)N1O (stereo not given) | 2.59% (inactive) |  |
| CC(Oc1ccc(F)cc1)C(=O)Nc1cc(S(=O)(=O)N2CCOCC2)ccc1N1CCN(C)CC1 (stereo not given) | 12.3% (inactive) |  |
| CCC(Oc1ccccc1C)C(=O)Nc1ccc(S(=O)(=O)Nc2cc(C)on2)cc1 (stereo not given) | -2.84% (inactive) |  |
| Cc1cc(NC(=O)CSc2nccn2-c2ccc([N+](=O)[O-])cc2)no1 | 11.4% (inactive) |  |
| Cc1cccc(C(=O)Nc2ccccc2-c2nnn(CC(=O)Nc3ccc4c(c3)OCCO4)n2)c1 | -8.57% (inactive) |  |
| Cc1ccc(S(=O)(=O)N(CC(=O)Nc2cccnc2)c2ccc(Br)cc2)cc1 | -3.78% (inactive) |  |
| COc1ccc(C(=O)NC2CC2)cc1OC1CCN(Cc2ccc(SC)cc2)CC1 | 5.43% (inactive) |  |
| CC(C)CN(C(=O)CN1CCN(S(=O)(=O)c2ccccc2)CC1)c1c(N)n(CC(C)C)c(=O)[nH]c1=O | -0.551% (inactive) |  |
| CC(=O)NC(CC(=O)Nc1cccc(S(=O)(=O)N2CCCC2)c1)c1ccccc1 (stereo not given) | 1.4% (inactive) |  |
| COc1cccc(CN2CCNC(=O)C2CC(=O)N(C)CCc2ccccn2)c1 (stereo not given) | -1.12% (inactive) |  |
| CN(C)S(=O)(=O)c1ccc2oc(SCC(=O)Nc3ccccc3F)nc2c1 | 20.8% (inactive) |  |
